Reference: paper PMC7862700, “An all-to-all approach to the identification of sequence-specific readers for epigenetic DNA modifications on cytosine”

Legend:
Experiment in all cases: DAPPL (digital affinity profiling via proximity ligation, sequencing); 10 mM Tris-HCl pH 7.5, 50 mM NaCl, 1 mM DTT, 4% glycerol, room temperature, 30 min; GST-TFs on glutathione beads, 16-mer random dsDNA library, 0.1% formaldehyde crosslink after washing; high values mean tight binding
[1] = target: T1, FLI1 (Homo sapiens, UniProt Q01543 1-452); details: protein: recombinant; tags: N-terminal GST; dsDNA, one strand shown
T1 sequence: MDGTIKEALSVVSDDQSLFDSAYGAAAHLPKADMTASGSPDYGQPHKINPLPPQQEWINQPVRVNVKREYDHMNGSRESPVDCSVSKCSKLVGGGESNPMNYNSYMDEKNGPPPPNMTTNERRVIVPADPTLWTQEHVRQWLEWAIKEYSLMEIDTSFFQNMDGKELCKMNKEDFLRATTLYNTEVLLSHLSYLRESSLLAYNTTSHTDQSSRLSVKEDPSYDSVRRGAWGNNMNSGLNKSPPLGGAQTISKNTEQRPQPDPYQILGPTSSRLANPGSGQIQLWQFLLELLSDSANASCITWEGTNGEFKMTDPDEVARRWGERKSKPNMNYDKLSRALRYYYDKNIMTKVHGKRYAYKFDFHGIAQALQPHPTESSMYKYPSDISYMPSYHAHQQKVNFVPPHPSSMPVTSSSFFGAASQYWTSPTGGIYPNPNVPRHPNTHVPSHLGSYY
Procedure, shortened: (§1)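 Human transcription factors were made in yeast as GST fusions, captured on glutathione beads and barcoded with DNA. With a tag-only sample included, the pool was incubated with 200 nmole of a random double-stranded 16-mer DNA library in Tris/NaCl/DTT/glycerol buffer at room temperature for 30 min, then crosslinked with 0.1% formaldehyde after washing, ligated by proximity, amplified and sequenced. For binding signal, each hexamer's read frequency for a factor is divided by its frequency for the tag-only sample.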

[2] = target: T2, ELK1 (Homo sapiens, UniProt P19419 1-428); details: protein: recombinant; tags: N-terminal GST; dsDNA, one strand shown
T2 sequence: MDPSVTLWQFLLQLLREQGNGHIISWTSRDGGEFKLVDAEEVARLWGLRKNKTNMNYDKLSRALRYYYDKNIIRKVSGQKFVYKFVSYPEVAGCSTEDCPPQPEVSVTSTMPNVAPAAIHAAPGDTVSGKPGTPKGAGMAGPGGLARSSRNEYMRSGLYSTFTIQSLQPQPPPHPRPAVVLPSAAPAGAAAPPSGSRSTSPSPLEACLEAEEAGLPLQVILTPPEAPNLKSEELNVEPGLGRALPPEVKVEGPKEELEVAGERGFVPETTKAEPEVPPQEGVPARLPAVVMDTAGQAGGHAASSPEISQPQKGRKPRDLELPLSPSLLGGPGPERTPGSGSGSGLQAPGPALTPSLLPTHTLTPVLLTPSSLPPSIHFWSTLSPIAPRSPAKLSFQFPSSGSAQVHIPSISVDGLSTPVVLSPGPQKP
Procedure, shortened: as §1

[3] = target: T3, GABPA (Homo sapiens, UniProt Q06546 1-454); details: protein: recombinant; tags: N-terminal GST; dsDNA, one strand shown
T3 sequence: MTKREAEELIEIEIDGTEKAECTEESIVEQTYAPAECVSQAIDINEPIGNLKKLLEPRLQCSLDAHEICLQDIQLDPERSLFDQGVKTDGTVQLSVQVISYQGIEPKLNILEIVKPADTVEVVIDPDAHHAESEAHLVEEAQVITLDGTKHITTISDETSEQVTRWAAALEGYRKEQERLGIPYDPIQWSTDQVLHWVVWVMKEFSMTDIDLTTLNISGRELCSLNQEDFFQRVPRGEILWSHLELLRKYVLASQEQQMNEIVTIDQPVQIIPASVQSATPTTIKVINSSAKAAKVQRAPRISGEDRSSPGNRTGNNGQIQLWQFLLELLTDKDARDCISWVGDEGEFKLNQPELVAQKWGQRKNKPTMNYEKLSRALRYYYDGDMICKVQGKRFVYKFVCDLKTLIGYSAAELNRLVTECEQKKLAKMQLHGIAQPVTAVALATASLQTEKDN
Procedure, shortened: as §1

[4] = target: T4, ERG (Homo sapiens, UniProt P11308 1-479); details: protein: recombinant; tags: N-terminal GST; dsDNA, one strand shown
T4 sequence: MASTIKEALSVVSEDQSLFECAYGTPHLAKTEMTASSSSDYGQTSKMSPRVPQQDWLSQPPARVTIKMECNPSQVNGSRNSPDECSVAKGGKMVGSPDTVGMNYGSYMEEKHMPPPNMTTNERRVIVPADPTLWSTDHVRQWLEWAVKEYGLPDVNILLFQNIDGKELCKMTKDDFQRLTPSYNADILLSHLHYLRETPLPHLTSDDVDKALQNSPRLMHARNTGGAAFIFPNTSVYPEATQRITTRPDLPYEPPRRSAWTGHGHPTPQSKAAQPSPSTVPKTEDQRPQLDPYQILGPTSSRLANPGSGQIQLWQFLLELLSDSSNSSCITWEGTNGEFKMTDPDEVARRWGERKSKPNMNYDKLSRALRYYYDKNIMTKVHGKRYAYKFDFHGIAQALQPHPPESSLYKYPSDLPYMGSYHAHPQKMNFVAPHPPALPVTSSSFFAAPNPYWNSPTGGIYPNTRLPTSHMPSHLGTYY
Procedure, shortened: as §1

[5] = target: ELF1 (Homo sapiens, UniProt P32519 1-619); details: protein: recombinant; tags: N-terminal GST; dsDNA, one strand shown
Sequence of ELF1 (P32519 whole entry): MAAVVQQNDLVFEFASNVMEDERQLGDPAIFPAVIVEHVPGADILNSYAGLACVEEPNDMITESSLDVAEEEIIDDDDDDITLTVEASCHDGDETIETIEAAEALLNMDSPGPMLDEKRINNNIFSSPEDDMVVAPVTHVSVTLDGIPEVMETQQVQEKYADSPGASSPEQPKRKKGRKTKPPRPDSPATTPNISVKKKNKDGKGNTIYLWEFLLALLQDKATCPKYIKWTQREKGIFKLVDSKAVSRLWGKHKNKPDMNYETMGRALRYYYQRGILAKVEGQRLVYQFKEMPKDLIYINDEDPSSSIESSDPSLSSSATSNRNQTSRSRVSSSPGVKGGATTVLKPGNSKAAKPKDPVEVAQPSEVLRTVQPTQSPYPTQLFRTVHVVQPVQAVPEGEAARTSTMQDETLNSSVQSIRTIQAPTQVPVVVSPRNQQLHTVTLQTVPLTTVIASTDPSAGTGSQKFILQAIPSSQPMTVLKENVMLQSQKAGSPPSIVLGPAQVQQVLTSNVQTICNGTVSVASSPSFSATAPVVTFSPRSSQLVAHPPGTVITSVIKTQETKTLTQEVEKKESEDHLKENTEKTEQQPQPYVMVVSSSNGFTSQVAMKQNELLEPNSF
Procedure, shortened: as §1

[6] = target: T5, EHF (Homo sapiens, UniProt Q9NZC4 1-300); details: protein: recombinant; tags: N-terminal GST; dsDNA, one strand shown
T5 sequence: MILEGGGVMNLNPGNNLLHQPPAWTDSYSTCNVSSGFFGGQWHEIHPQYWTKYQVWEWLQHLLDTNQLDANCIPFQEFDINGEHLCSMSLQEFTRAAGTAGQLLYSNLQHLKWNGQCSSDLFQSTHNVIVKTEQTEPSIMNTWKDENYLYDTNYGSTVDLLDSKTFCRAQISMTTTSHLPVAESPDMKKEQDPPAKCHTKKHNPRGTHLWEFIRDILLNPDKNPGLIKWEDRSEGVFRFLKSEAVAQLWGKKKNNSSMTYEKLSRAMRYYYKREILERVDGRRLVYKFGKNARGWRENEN
Procedure, shortened: as §1

[7] = target: SPI1 (Homo sapiens, UniProt P17947 1-270); details: protein: recombinant; tags: N-terminal GST; dsDNA, one strand shown
Procedure, shortened: as §1

[8] = target: SPIB (Homo sapiens, UniProt Q01892 1-262); details: protein: recombinant; tags: N-terminal GST; dsDNA, one strand shown
Sequence of SPIB (Q01892 whole entry): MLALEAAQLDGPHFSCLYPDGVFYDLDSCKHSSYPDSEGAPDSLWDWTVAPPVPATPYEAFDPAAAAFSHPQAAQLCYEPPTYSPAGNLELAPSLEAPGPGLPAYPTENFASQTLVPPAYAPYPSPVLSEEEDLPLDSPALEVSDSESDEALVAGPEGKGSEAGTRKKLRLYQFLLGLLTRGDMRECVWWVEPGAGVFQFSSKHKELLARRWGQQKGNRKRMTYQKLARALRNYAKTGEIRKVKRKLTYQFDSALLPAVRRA
Procedure, shortened: as §1

[9] = target: T6, ELK3 (Homo sapiens, UniProt P41970 1-407); details: protein: recombinant; tags: N-terminal GST; dsDNA, one strand shown
T6 sequence: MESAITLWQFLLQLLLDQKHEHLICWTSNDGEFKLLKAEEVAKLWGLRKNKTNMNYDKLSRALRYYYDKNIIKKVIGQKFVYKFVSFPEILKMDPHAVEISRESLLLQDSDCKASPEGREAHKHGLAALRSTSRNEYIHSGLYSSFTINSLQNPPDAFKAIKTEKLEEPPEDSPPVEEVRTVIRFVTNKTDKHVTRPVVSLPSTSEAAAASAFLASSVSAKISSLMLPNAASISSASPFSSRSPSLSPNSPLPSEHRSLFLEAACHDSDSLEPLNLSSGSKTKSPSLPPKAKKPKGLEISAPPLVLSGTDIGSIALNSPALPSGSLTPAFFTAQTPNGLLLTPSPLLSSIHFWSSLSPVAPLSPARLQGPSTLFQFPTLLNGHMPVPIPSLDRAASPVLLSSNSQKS
Procedure, shortened: as §1

[10] = target: T7, FEV (Homo sapiens, UniProt Q99581 1-238); details: protein: recombinant; tags: N-terminal GST; dsDNA, one strand shown
T7 sequence: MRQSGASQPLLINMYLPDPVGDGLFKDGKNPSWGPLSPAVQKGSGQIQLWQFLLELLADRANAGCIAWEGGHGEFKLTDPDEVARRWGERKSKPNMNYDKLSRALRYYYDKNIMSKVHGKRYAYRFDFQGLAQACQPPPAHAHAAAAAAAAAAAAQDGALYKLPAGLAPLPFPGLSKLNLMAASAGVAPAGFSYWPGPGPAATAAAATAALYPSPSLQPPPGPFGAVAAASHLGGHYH
Procedure, shortened: as §1

[11] = target: ETV5 (Homo sapiens, UniProt P41161 1-510); details: protein: recombinant; tags: N-terminal GST; dsDNA, one strand shown
Sequence of ETV5 (P41161 whole entry): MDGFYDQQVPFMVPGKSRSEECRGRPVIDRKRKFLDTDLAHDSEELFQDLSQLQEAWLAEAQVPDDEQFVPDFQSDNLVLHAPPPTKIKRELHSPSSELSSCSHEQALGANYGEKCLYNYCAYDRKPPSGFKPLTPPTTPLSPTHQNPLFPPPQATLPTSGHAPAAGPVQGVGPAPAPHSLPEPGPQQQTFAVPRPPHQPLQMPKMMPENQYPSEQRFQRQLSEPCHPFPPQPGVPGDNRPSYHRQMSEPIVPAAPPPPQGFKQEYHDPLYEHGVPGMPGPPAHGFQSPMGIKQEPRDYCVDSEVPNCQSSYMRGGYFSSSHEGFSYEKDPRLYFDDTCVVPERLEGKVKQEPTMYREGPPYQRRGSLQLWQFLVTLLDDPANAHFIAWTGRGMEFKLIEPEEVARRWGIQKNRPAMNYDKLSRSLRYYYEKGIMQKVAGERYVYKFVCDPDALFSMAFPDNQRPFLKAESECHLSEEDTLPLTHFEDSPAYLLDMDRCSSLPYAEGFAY
Procedure, shortened: as §1

[12] = target: HSF1 (Homo sapiens, UniProt Q00613 1-529); details: protein: recombinant; tags: N-terminal GST; chain copies: 3; dsDNA, one strand shown
Sequence of HSF1 (Q00613 whole entry): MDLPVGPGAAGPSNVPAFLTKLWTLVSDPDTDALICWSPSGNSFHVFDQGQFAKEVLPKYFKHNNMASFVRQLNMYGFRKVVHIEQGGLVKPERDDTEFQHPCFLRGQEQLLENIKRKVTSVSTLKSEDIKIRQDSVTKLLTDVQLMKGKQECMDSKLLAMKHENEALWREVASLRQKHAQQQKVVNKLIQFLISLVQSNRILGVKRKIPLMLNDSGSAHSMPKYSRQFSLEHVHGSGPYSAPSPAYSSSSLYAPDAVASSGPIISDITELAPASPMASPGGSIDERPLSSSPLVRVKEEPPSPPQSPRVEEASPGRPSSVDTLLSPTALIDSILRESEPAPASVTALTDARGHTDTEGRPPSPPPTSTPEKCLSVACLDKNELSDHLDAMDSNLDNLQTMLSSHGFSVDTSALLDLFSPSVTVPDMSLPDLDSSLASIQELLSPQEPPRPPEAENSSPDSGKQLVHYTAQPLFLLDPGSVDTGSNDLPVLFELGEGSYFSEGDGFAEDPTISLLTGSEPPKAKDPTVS
Procedure, shortened: as §1

[13] = target: T8, SPIC (Homo sapiens, UniProt Q8N5J4 1-248); details: protein: recombinant; tags: N-terminal GST; dsDNA, one strand shown
T8 sequence: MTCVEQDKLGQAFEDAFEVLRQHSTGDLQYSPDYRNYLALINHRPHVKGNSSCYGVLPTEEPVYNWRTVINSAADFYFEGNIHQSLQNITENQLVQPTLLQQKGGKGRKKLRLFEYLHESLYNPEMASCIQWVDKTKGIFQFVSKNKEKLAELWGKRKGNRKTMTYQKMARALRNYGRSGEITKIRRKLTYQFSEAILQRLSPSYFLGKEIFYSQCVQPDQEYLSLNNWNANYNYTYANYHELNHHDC
Procedure, shortened: as §1

[14] = target: ELF4 (Homo sapiens, UniProt Q99607 1-663); details: protein: recombinant; tags: N-terminal GST; dsDNA, one strand shown
Sequence of ELF4 (Q99607 whole entry): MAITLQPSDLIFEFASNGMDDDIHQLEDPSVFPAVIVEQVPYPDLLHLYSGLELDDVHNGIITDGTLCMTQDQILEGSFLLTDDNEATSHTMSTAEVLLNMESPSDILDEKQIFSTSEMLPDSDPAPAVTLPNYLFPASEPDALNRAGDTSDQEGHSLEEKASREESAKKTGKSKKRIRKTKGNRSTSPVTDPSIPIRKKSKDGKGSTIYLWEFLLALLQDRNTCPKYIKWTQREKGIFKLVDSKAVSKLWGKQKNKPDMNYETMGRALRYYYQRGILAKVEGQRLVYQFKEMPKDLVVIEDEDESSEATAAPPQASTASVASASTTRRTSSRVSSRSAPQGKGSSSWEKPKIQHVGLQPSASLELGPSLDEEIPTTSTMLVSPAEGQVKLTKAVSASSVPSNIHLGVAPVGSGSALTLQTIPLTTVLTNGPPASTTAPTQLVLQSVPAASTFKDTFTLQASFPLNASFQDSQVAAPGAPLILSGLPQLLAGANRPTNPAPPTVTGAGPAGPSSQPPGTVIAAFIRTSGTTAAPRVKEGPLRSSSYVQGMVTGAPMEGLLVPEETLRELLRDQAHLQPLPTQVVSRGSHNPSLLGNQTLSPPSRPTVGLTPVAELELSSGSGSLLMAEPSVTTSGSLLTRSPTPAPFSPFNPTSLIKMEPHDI
Procedure, shortened: as §1

[15] = target: T9, ELK4 (Homo sapiens, UniProt P28324-2 1-405); details: protein: recombinant; tags: N-terminal GST; dsDNA, one strand shown
T9 sequence: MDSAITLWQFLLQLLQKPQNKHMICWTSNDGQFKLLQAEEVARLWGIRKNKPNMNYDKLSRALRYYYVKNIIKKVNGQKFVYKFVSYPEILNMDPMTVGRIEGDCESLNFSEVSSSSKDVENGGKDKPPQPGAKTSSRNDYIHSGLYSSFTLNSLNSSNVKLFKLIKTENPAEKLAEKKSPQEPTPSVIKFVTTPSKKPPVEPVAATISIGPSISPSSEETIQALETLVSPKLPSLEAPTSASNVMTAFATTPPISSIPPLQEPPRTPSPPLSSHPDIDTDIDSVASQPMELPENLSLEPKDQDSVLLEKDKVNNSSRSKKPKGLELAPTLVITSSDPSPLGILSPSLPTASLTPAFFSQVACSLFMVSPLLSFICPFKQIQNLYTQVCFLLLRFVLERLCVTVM
Procedure, shortened: as §1

[16] = target: T10, ETV2 (Homo sapiens, UniProt O00321 1-342); details: protein: recombinant; tags: N-terminal GST; dsDNA, one strand shown
T10 sequence: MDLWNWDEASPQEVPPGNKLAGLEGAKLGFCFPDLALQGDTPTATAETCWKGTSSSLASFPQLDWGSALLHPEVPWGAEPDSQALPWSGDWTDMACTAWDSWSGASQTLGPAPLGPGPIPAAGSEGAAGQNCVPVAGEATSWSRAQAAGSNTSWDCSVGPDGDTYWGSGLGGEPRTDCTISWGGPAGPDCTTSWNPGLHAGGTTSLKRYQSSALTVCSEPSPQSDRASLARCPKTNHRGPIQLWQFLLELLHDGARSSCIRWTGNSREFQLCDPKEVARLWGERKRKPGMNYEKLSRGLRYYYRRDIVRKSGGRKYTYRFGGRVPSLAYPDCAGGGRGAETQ
Procedure, shortened: as §1

[17] = target: T11, ELF3 (Homo sapiens, UniProt P78545 1-371); details: protein: recombinant; tags: N-terminal GST; dsDNA, one strand shown
T11 sequence: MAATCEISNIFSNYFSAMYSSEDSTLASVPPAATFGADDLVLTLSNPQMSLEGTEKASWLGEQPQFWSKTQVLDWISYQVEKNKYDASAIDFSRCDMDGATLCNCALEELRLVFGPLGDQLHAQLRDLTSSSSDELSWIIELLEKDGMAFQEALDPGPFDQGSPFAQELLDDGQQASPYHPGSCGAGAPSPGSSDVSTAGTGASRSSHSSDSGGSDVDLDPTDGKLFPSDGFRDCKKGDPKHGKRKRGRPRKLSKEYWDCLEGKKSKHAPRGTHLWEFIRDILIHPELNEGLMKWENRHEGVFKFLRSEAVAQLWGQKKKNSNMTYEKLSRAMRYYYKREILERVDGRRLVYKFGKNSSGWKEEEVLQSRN
Procedure, shortened: as §1

[18] = target: CRX (Homo sapiens, UniProt O43186 1-299); details: protein: recombinant; tags: N-terminal GST; dsDNA, one strand shown
Sequence of CRX (O43186 whole entry): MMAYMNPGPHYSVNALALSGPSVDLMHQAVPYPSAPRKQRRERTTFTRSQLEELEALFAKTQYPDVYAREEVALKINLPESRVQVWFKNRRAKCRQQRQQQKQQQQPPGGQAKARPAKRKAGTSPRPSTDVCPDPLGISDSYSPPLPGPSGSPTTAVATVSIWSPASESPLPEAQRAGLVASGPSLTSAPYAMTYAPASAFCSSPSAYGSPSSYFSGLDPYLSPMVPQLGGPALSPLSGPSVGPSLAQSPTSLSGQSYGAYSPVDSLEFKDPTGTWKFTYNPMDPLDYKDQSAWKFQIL
Procedure, shortened: as §1

[19] = target: ETV1 (Homo sapiens, UniProt P50549 1-477); details: protein: recombinant; tags: N-terminal GST; dsDNA, one strand shown
Sequence of ETV1 (P50549 whole entry): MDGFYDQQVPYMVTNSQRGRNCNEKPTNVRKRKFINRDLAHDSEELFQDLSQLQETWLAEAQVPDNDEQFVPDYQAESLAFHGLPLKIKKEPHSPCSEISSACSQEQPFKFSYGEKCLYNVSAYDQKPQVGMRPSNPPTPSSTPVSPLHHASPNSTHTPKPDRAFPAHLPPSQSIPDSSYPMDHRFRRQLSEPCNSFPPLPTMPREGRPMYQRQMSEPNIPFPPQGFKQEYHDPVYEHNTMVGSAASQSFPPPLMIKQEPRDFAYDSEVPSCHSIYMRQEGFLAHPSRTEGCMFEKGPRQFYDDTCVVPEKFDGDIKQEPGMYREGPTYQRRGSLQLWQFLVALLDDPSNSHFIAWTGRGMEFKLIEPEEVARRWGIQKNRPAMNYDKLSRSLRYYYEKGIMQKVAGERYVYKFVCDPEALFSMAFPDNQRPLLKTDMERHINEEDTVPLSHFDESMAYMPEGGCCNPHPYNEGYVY
Procedure, shortened: as §1

With GGCCTT as the sequence, how does the binding signal [1] read?
The binding signal was 1.17 fold enrichment (6-mer frequency, TF over GST control).

What about the binding signal [2] of the same sequence?
Its binding signal is 1.18 fold enrichment (6-mer frequency, TF over GST control).

What about the binding signal [3] of the same sequence?
Its binding signal is 1.29 fold enrichment (6-mer frequency, TF over GST control).

What about the binding signal [4] of the same sequence?
The binding signal was 1.16 fold enrichment (6-mer frequency, TF over GST control).

And the binding signal [5]?
The binding signal was 1.09 fold enrichment (6-mer frequency, TF over GST control).

And the binding signal [6]?
The binding signal was 1.13 fold enrichment (6-mer frequency, TF over GST control).

And the binding signal [7]?
Its binding signal is 1.18 fold enrichment (6-mer frequency, TF over GST control).

What about the binding signal [8] of the same sequence?
The binding signal was 1.19 fold enrichment (6-mer frequency, TF over GST control).

And the binding signal [9]?
Its binding signal is 1.17 fold enrichment (6-mer frequency, TF over GST control).

What about the binding signal [10] of the same sequence?
The binding signal was 1.14 fold enrichment (6-mer frequency, TF over GST control).

And the binding signal [11]?
The binding signal was 1.16 fold enrichment (6-mer frequency, TF over GST control).

And the binding signal [12]?
Its binding signal is 1.05 fold enrichment (6-mer frequency, TF over GST control).

And the binding signal [13]?
Its binding signal is 1.16 fold enrichment (6-mer frequency, TF over GST control).

What about the binding signal [14] of the same sequence?
Its binding signal is 1.25 fold enrichment (6-mer frequency, TF over GST control).

What about the binding signal [15] of the same sequence?
Its binding signal is 1.09 fold enrichment (6-mer frequency, TF over GST control).

And the binding signal [16]?
Its binding signal is 1.07 fold enrichment (6-mer frequency, TF over GST control).

And the binding signal [17]?
The binding signal was 1.15 fold enrichment (6-mer frequency, TF over GST control).

And the binding signal [18]?
Its binding signal is 1.02 fold enrichment (6-mer frequency, TF over GST control).

What about the binding signal [19] of the same sequence?
Its binding signal is 1.1 fold enrichment (6-mer frequency, TF over GST control).
